Results on 10 compounds are retold here after PubChem BioAssay (EPA / NIEHS).

Inconclusive results are not listed. The source made the active and inactive calls. How the source made its calls: active means hit-call score of the fitted dose curve at least 0.9, where 1 is the maximum; inconclusive means response in the unintended direction; inactive means score below 0.9.

Sequence of human Phosphodiesterase 4A1 (PDE4A1), PDE4A (gene 5141) (P27815 whole entry, looked up): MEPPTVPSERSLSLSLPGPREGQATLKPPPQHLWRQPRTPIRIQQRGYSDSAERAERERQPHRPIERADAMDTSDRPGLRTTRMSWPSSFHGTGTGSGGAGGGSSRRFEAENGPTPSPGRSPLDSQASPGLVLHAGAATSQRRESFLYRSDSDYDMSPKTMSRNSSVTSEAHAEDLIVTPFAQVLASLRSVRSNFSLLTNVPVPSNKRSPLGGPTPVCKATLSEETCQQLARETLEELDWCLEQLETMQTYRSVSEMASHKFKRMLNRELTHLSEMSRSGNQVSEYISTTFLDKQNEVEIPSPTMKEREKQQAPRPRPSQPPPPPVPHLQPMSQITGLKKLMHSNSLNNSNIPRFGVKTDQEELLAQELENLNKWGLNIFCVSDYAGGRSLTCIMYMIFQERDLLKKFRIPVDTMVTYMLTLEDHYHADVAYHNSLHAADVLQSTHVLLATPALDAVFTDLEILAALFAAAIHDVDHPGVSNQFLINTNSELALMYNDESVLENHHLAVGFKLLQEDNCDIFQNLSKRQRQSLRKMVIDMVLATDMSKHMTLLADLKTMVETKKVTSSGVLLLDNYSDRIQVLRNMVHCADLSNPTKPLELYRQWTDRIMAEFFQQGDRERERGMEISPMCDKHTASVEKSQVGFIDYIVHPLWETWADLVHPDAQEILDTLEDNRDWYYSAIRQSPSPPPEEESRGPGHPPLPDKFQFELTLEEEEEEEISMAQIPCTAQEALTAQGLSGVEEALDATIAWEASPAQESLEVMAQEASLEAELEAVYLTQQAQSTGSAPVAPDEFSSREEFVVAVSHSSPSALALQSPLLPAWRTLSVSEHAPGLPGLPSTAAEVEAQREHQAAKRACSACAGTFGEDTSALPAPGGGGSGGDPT

In one test the target is human Phosphodiesterase 4A1 (PDE4A1), PDE4A (gene 5141) (UniProt P27815). In words: NVS_ENZ_hPDE4A1: NovaScreen (NVS) Enzymatic Assay for human Phosphodiesterase 4A1 (PDE4A1) (AID 2283191). An outline of the steps:
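Fluorescent substrate turnover by recombinant PDE4A1 read after 1 h by mobility-shift separation. Primary duplicate screen at 25 uM; hits retested in concentration series with a 50 uM maximum, relative to DMSO.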
On to `COC(=O)NC(=S)Nc1ccccc1NC(=S)NC(=O)OC`, for which the outcome was inactive. Consider `CCN(CC)c1nc(C)cc(OP(=S)(OC)OC)n1`, for which the half-maximal activity concentration (AC50) is 25 µM (active). Regarding `COP(=S)(OC)Oc1ccc([N+](=O)[O-])c(C)c1`, the call was inactive. Regarding `CC(C)Nc1nc(Cl)nc(NC(C)C)n1`, the AC50 was 1 µM (active). Take `CCNP(=S)(OC)O/C(C)=C/C(=O)OC(C)C` (configuration not stated): the AC50 is 19.5 µM (active).

On to `CCOP(=O)(OCC)Oc1nc(Cl)c(Cl)cc1Cl`, for which the AC50 is 25 µM (active). On to `CCC(C)n1c(=O)[nH]c(C)c(Br)c1=O` (configuration not stated), for which the AC50 was 25 µM (active).

For a further test, the target named is human Phosphodiesterase 5 (PDE5), PDE5A (gene 8654) (UniProt O76074). The test can be described thus: NVS_ENZ_hPDE5: NovaScreen (NVS) Enzymatic Assay for human Phosphodiesterase 5 (PDE5) (AID 2283194). A digest of the protocol:
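Screening began in duplicate at 25 uM, with actives taken into concentration-response. Enzyme activity of recombinant PDE5 toward its substrate was measured at 1 h by fluorescence mobility-shift detection, relative to DMSO controls.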
As for `CC(C)Nc1nc(Cl)nc(NC(C)C)n1`, the outcome was inactive. As for `Cc1nc(N(C)C)nc(OC(=O)N(C)C)c1C`, the compound was called inactive. For `Cc1cnc(C2=NC(C)(C(C)C)C(=O)N2)c(C(=O)O)c1` (configuration not stated), the call was inactive.

Regarding `CCOP(=O)(OCC)Oc1nc(Cl)c(Cl)cc1Cl`, the call was inactive. As for `COP(=S)(OC)SCn1nnc2ccccc2c1=O`, the AC50 was 4.85 µM (active).

One may read the AC50 as the concentration at which the activity in the assay is half-maximal.
